The text below walks through data of PubChem BioAssay (EPA / NIEHS).

Several values for one entry are separate records, joined by “and”; a condition that tells them apart may be missing. Equal values may be shown once. Records with an inconclusive call do not appear. Some compounds were tested as several samples or in several runs, with calls that do not always agree. Activity calls are given as the source filed them. How the source made its calls: active means hit-call score of the fitted dose curve at least 0.9, where 1 is the maximum; inconclusive means response in the unintended direction; inactive means score below 0.9.

Experiment [1] can be described thus: ATG_XTT_Cytotoxicity: Cytotoxicity Assessment in the Attagene TRANS-FACTORIAL HepG2 Assay (AID 2283584). Put shortly:
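Cells: human HepG2, transiently transfected with MRTU reporter constructs. Exposure 24 h. Readout: XTT, cell number. Baseline/neg ctrl DMSO; loss-of-signal scored.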

Experiment [2] can be described thus: TOX21_p53_BLA_p2_viability: Viability Assessment in the Tox21 HCT-116 p53 Agonism Beta-lactamase Assay, Phase 2 (AID 2283591).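 Further: compound exposure lasted 16 h at 37 °C; actives lower the ATP signal meaning cytotoxicity.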 The method in brief: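 HCT116 p53-bla cells, 4000/well, dosed after 5 h plating (217-fold dilution of DMSO stocks) and incubated 16 h at 37C. Viability taken as cellular ATP by CellTiter-Glo luminescence after 30 min RT; signal loss marks cytotoxicity.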

For experiment [3], the target named is Cellular tumor antigen p53 (Homo sapiens) (UniProt P04637). In words: TOX21_p53_BLA_p2_ratio: Tox21 HCT-116 p53 Agonism Beta-lactamase Assay, Ratio, Phase 2 (AID 2283592). The method in brief:
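Plated HCT116 p53-bla cells (4000/well) received compound after 5 h, then 16 h at 37C/5% CO2. CCF4-AM added, 2 h RT. Ratio of 460 to 530 nm emission taken as the p53 reporter signal.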

A short description of experiment [4]: TOX21_p53_BLA_p3_viability: Viability Assessment in the Tox21 HCT-116 p53 Agonism Beta-lactamase Assay, Phase 3 (AID 2283593).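 Further: cells exposed to compound for 16 h before reading.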 Put shortly: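 HCT116 cells, 4000/well, dosed 5 h after plating by pin transfer (217-fold dilution from DMSO stock) and incubated 16 h at 37C, 5% CO2. Viability read as ATP luminescence with CellTiter-Glo after 30 min at room temperature.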

Experiment [5] deals with Cellular tumor antigen p53 (Homo sapiens) (UniProt P04637). As to the kind of experiment: TOX21_p53_BLA_p3_ratio: Tox21 HCT-116 p53 Agonism Beta-lactamase Assay, Ratio, Phase 3 (AID 2283596). Put shortly:
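Cells were seeded at 4000/well, rested 5 h at 37C, then dosed with DMSO compound solutions (217-fold dilution) for 16 h. CCF4-AM substrate was loaded for 2 h at room temperature, and the 460/530 nm emission ratio was fitted for gain of signal versus DMSO.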

The nature of experiment [6]: TOX21_p53_BLA_p4_viability: Viability Assessment in the Tox21 HCT-116 p53 Agonism Beta-lactamase Assay, Phase 4 (AID 2283597).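 Further: hits lower the luminescence signal meaning cytotoxicity.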 The method in brief:
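Readout: ATP luminescence (CellTiter-Glo), measured 30 min after reagent addition at RT. The reagent followed a 2 h CCF4-AM incubation, and the cells had been exposed to compound for 16 h at 37C.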

In experiment [7] the target is Cellular tumor antigen p53 (Homo sapiens) (UniProt P04637). In words: TOX21_p53_BLA_p5_ratio: Tox21 HCT-116 p53 Agonism Beta-lactamase Assay, Ratio, Phase 5 (AID 2283599). The method in brief:
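HCT-116 p53-bla cells (4000/well) plated 5 h, dosed with compound (217-fold DMSO dilution) for 16 h at 37 C; CCF4-AM substrate 2 h at room temperature. Activity is the 460/530 nm emission ratio (405 nm excitation), fitted in gain-of-signal direction versus DMSO.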

Experiment [8] is described as follows: TOX21_p53_BLA_p5_viability: Viability Assessment in the Tox21 HCT-116 p53 Agonism Beta-lactamase Assay, Phase 5 (AID 2283600). Put shortly: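 Workflow: seed 4000 cells per well, wait 5 h, add compounds (DMSO, 217-fold dilution), incubate 16 h, load CCF4-AM 2 h, add CellTiter-Glo, read luminescence after 30 min.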
In experiment [9] the target is Cellular tumor antigen p53 (Homo sapiens) (UniProt P04637). As to the kind of experiment: TOX21_p53_BLA_p4_ratio: Tox21 HCT-116 p53 Agonism Beta-lactamase Assay, Ratio, Phase 4 (AID 2283601). The method in brief: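 HCT-116 p53 beta-lactamase reporter cells (4000/well) preincubated 5 h, then compound (217-fold dilution of DMSO stock) for 16 h at 37C. CCF4-AM substrate added 2 h at room temperature; 460/530 nm emission ratio fitted upward versus DMSO.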
Sequence of Cellular tumor antigen p53 (Homo sapiens) (P04637 whole entry, looked up): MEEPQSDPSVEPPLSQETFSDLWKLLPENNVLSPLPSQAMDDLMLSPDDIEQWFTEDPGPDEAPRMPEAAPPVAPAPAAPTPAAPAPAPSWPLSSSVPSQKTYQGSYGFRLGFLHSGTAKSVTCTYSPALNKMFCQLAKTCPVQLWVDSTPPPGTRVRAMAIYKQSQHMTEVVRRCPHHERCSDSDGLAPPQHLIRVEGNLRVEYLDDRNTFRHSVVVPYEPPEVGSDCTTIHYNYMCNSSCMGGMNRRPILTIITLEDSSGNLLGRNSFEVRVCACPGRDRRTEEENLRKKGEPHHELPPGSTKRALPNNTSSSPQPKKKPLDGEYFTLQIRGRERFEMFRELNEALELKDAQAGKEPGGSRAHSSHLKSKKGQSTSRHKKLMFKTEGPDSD

Consider `O=C(Nc1cccc(C(F)(F)F)c1)c1cc(Br)cc(Br)c1O`, for which the molecule was called inactive in [1] and in experiment [8]. Moreover, the half-maximal activity concentration (AC50) (commonly the concentration giving half of the maximal activity seen) in experiment [2] is 747 nM (active) and 1.12 µM (active); in [3], 181 nM (active) and 1.14 µM (active); in experiment [4], 429 nM (active) and 1.04 µM (active); in experiment [5] it was 306 nM (active) and 746 nM (active); in [6], 1.82 µM (active) and 1.7 µM (active); in experiment [7], 1.07 µM (active) and 7.71 µM (active). The AC50 in experiment [9] was 3.52 µM (active) and 8.65 µM (active).
For `C=C(C)CCO`, the molecule was classed as inactive in [1].
As for `O=C(O)c1ccccc1Nc1cccc(C(F)(F)F)c1`, the call in experiment [1], in experiment [2], in experiment [3], in experiment [4], in [5] and in experiment [8] was inactive. Also, the outcome in experiment [9] was inactive. Moreover, the figures for the AC50 in experiment [3] and in experiment [9] were 19.9 µM (active) and 39.5 µM (active), respectively.
Consider `O=C1c2cccc(O)c2C(=O)c2c(O)cc(CO)cc21`, for which the molecule was classed as inactive in experiment [1], in experiment [2], in experiment [4], in experiment [5], in experiment [6] and in experiment [8]. Besides, the result in [9] was inactive. In addition, the values for the AC50 in experiment [3] and in experiment [7] were 31.7 µM (active) and 33.3 µM (active), respectively.
Turning to `Nc1ccc(N=Nc2ccccc2)c(N)n1`, the molecule was called inactive in [1], in experiment [2], in [3], in [4], in experiment [7] and in [8]. In experiment [9], the result was inactive. Moreover, the concentration at half-maximal activity (AC50) in [3] was 85.6 µM (active) and 25.8 µM (active); in [5], 87.8 µM (active) and 85.8 µM (active) and 43.2 µM (active); in [7], 83.5 µM (active) and 85.4 µM (active).
For `Cc1oncc1C(=O)Nc1ccc(C(F)(F)F)cc1`, the call in [1], in experiment [2], in experiment [3], in experiment [4], in [5] and in experiment [6] was inactive. Further, the result in experiment [7] and in [8] was inactive.
With `COC(=O)C1=C(C)NC(C)=C(C(=O)OCC(C)C)C1c1ccccc1[N+](=O)[O-]` (configuration not stated), the result in experiment [1], in [2], in experiment [4], in [5], in experiment [6] and in experiment [8] was inactive. Further, the AC50 in experiment [3] is 18.4 µM (active); in experiment [5], 23 µM (active); in experiment [9], 33.2 µM (active) and 18.9 µM (active).
Regarding `CC(C)(C)c1n[nH]c(=O)n(N)c1=O`, the molecule was called inactive in [1].
With `CCCCC(CC)CCC(CC(C)C)OS(=O)(=O)O` (configuration not stated), the outcome in [1], in [2], in experiment [3], in experiment [4], in [5] and in experiment [6] was inactive. In addition, the outcome in [7], in experiment [8] and in experiment [9] was inactive.
For the molecule `Cc1ccc(OC(=O)CC(C)C)cc1`, the call in experiment [1] was inactive.
Take `CC(C)c1ccc2c(C(C)C)cc(C(C)C)c(S(=O)(=O)O)c2c1`: the call in experiment [1], in experiment [2], in experiment [3], in experiment [4], in experiment [5] and in experiment [7] was inactive. The outcome in [8] and in [9] was inactive. Also, the AC50 in experiment [6] was 89.7 µM (active).
On to `Nc1ccc(Oc2ccc(N)c(N)c2)cc1`, for which, in [1], the call was inactive.
`C/C=C\C/C=C/CCCCCCCCOC(C)=O`: the outcome in [1], in experiment [2], in [3], in experiment [4], in experiment [5] and in [6] was inactive. Moreover, the result in [7], in experiment [8] and in [9] was inactive.
For the molecule `O=C1CCCCCCCCCCCCCCCO1`, the molecule was classed as inactive in experiment [1], in experiment [2], in experiment [3], in experiment [4], in experiment [5] and in [7]. In addition, the molecule was called inactive in [8] and in [9].
As to `COC(=O)c1ccc2cc(C(=O)OC)ccc2c1`, the result in [1], in [2], in experiment [3], in [4], in [6] and in experiment [7] was inactive. The molecule was called inactive in experiment [8] and in experiment [9].
For the molecule `Cc1cccc(N(C)C(=S)Oc2ccc3ccccc3c2)c1`, the molecule was classed as inactive in experiment [1], in [2], in experiment [3], in experiment [4], in experiment [5] and in experiment [6]. Besides, the result in [7], in [8] and in experiment [9] was inactive.
Consider `CCCCCCCC/C=C\CCCCCCCC(=O)O`, for which the molecule was called inactive in experiment [1], in experiment [2], in experiment [3], in [4], in experiment [5] and in experiment [7]. Besides, the call in experiment [8] and in experiment [9] was inactive.
In the case of `O=C1C(N(CO)C(=O)NCO)N(CO)C(=O)N1CO` (configuration not stated), the molecule was classed as inactive in experiment [1], in experiment [2], in [3], in [4], in experiment [5] and in experiment [8].
As to `Nc1nc2ccccc2[nH]1`, the outcome in experiment [1], in experiment [2], in experiment [3], in [4], in experiment [5] and in experiment [6] was inactive. The outcome in experiment [8] and in experiment [9] was inactive.
